The values that follow come from publication PMC9838217, “Structure of SALL4 zinc finger domain reveals link between AT-rich DNA binding and Okihiro syndrome”.

Where a chain is given by its changes, count along the chain named.

Experiment in all cases: HT-SELEX; high values mean tight binding
What all share (conditions): protein: recombinant; vector His6-GST; dsDNA, one strand shown

In one assay the target is T1, SALL4 ZFC4 WT (HT-SELEX) (Mus musculus, UniProt Q8BX22 870-940).
T1 sequence: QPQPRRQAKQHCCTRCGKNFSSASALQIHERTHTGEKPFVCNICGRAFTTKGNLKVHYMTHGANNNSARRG
An outline of the steps: (§1)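 Each canonical k-mer's binding signal is its read fraction expressed as fold change over the initial random library. Reads came from MiSeq sequencing, scanned for 6-mers, after up to 6 triplicate cycles in which purified recombinant mouse SALL4 zinc finger cluster 4 (residues 870–940, 1 µg) bound library DNA (1.5 µg first cycle, 200 ng later) in 100 µl of 10 mM Tris–HCl pH 7.5, 50 mM NaCl, poly(dI-dC), DTT for 10 min at room temperature. Complexes were then Ni2+ bead-captured, washed, PCR-amplified and reselected.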

The target of assay [1] is T2, SALL4 ZFC4 R900W (HT-SELEX) (Mus musculus, UniProt Q8BX22 870-940, R900W).
T2 sequence: T1 sequence with R31W
An outline of the steps:
as §1

Assay [2] concerns the target T3, SALL4 ZFC4 G921D (HT-SELEX) (Mus musculus, UniProt Q8BX22 870-940, G921D).
T3 sequence: T1 sequence with G52D
An outline of the steps: as §1

For the sequence ACCCCA, the binding signal with SALL4 ZFC4 WT (HT-SELEX) was found to be 0.468 ± 0.0336 fold-change vs cycle 0; in assay [1] it was 0.525 ± 0.0104 fold-change vs cycle 0; in assay [2], 0.602 ± 0.0476 fold-change vs cycle 0.

Turning to GGTCCA, the results for the binding signal (with SALL4 ZFC4 WT (HT-SELEX); in assay [1]; in assay [2]) were 0.375 ± 0.0292 fold-change vs cycle 0, 0.456 ± 0.0245 fold-change vs cycle 0 and 0.558 ± 0.0709 fold-change vs cycle 0, respectively.

Turning to AATCAT, the binding signal with SALL4 ZFC4 WT (HT-SELEX) was 2.57 ± 0.14 fold-change vs cycle 0; in assay [1], 2.12 ± 0.0633 fold-change vs cycle 0; in assay [2] it was 1.93 ± 0.164 fold-change vs cycle 0.

ACAGAT: the binding signal is 1.32 ± 0.0342 fold-change vs cycle 0 with SALL4 ZFC4 WT (HT-SELEX), 1.4 ± 0.028 fold-change vs cycle 0 in assay [1] and 1.37 ± 0.0364 fold-change vs cycle 0 in assay [2].

CGATAC: the binding signal with SALL4 ZFC4 WT (HT-SELEX) was 0.695 ± 0.052 fold-change vs cycle 0; in assay [1], 0.793 ± 0.033 fold-change vs cycle 0; in assay [2], 0.902 ± 0.0425 fold-change vs cycle 0.

In the case of GAATAA, the binding signal was 2.13 ± 0.0471 fold-change vs cycle 0 with SALL4 ZFC4 WT (HT-SELEX), 2.1 ± 0.122 fold-change vs cycle 0 in assay [1] and 1.82 ± 0.178 fold-change vs cycle 0 in assay [2].
